Experimental data: PubChem BioAssay (NCI)
This is part of a sample that, as a whole, favours compounds with a hit. Of some 83,000 tested, about 20% had one in any assay.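 Activity criterion: percent growth below 10, measured after cells in 96-well plates were exposed to a single compound concentration for 48 hours.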 The source made the active and inactive calls.

Columns and labels:
Assay in all cases: NCI-60 one-dose screen, 48 h (100 = growth as untreated, 0 = no growth, -100 = all killed)
SR leukemia = settings: 10 µM
OVCAR-8 ovarian = settings: 10 µM
OVCAR-5 ovarian = settings: 10 µM
OVCAR-4 ovarian = settings: 10 µM
SK-OV-3 ovarian = settings: 10 µM
IGROV1 ovarian = settings: 10 µM
OVCAR-3 ovarian = settings: 10 µM
HS 578T breast = settings: 10 µM
NCI/ADR-RES ovarian = settings: 10 µM
T-47D breast = settings: 10 µM
BT-549 breast = settings: 10 µM
MDA-MB-435 melanoma = settings: 10 µM
SW-620 colon = settings: 10 µM
MCF7 breast = settings: 10 µM unless noted
HCT-116 colon = settings: 10 µM
HCC-2998 colon = settings: 10 µM
KM12 colon = settings: 10 µM

Measured: growth

CCCC(C)OCC(=O)O (stereo not given)
inactive: SR leukemia 94.5% | OVCAR-8 ovarian 97.2% | OVCAR-5 ovarian 108% | OVCAR-4 ovarian 84.8% | SK-OV-3 ovarian 113% | IGROV1 ovarian 105% | OVCAR-3 ovarian 108% | HS 578T breast 117% | NCI/ADR-RES ovarian 107% | T-47D breast 126% | BT-549 breast 127% | MDA-MB-435 melanoma 108% | SW-620 colon 101% | MCF7 breast 99.9% | HCT-116 colon 101% | HCC-2998 colon 106% | KM12 colon 101%

Cc1ccc(C(=O)N/N=C/c2ccc3c(c2)OCO3)cc1
inactive: SR leukemia 78% | OVCAR-8 ovarian 102% | OVCAR-5 ovarian 103% | OVCAR-4 ovarian 99.5% | SK-OV-3 ovarian 93.4% | IGROV1 ovarian 105% | OVCAR-3 ovarian 116% | HS 578T breast 115% | NCI/ADR-RES ovarian 91.3% | T-47D breast 94.7% | MDA-MB-435 melanoma 92.7% | SW-620 colon 106% | MCF7 breast 103% | HCT-116 colon 92.4% | HCC-2998 colon 96% | KM12 colon 82.1%

Cc1ccc(S(=O)(=O)O)c(C)c1
inactive: SR leukemia 95.2% | OVCAR-8 ovarian 105% | OVCAR-5 ovarian 104% | OVCAR-4 ovarian 86.5% | SK-OV-3 ovarian 95.7% | IGROV1 ovarian 103% | OVCAR-3 ovarian 110% | HS 578T breast 93.8% | NCI/ADR-RES ovarian 104% | T-47D breast 92.5% | BT-549 breast 109% | MDA-MB-435 melanoma 107% | SW-620 colon 98.8% | MCF7 breast 95.3% | HCT-116 colon 101% | HCC-2998 colon 107% | KM12 colon 109%

O=S(=O)(O)c1ccc(Cl)c(Cl)c1
inactive: SR leukemia 99.8% | OVCAR-8 ovarian 114% | OVCAR-5 ovarian 112% | OVCAR-4 ovarian 106% | SK-OV-3 ovarian 103% | IGROV1 ovarian 122% | OVCAR-3 ovarian 123% | HS 578T breast 120% | NCI/ADR-RES ovarian 106% | T-47D breast 105% | BT-549 breast 97.7% | MDA-MB-435 melanoma 100% | SW-620 colon 111% | MCF7 breast 99.9% | HCT-116 colon 105% | HCC-2998 colon 104% | KM12 colon 111%

CC1=C(/C=C/C(C)=C/C=C/C(C)=C/CO)C(C)(C)CCC1
inactive: SR leukemia 94.8% | OVCAR-8 ovarian 101% | OVCAR-5 ovarian 108% | OVCAR-4 ovarian 112% | SK-OV-3 ovarian 114% | IGROV1 ovarian 117% | OVCAR-3 ovarian 109% | HS 578T breast 105% | NCI/ADR-RES ovarian 103% | T-47D breast 96.6% | BT-549 breast 108% | MDA-MB-435 melanoma 107% | SW-620 colon 109% | MCF7 breast 125% | HCT-116 colon 107% | HCC-2998 colon 108% | KM12 colon 109%

O=C(O)CCCCNC(=O)c1ccccc1
inactive: SR leukemia 95.7% | OVCAR-8 ovarian 108% | OVCAR-5 ovarian 116% | OVCAR-4 ovarian 108% | SK-OV-3 ovarian 97.9% | IGROV1 ovarian 108% | HS 578T breast 108% | NCI/ADR-RES ovarian 94.8% | T-47D breast 88.2% | BT-549 breast 103% | MDA-MB-435 melanoma 113% | SW-620 colon 107% | MCF7 breast 101% | HCT-116 colon 101% | HCC-2998 colon 94.3% | KM12 colon 99%
